p53 reactivator: restores transcriptional activity of mutant p53; Potency, µM (titrated, usually from 92.2 µM), for the others: at the highest dose activity change, positive = activation, actives largely listed as activators; 320,000 tested, 0.063% active; H1299 p53-A138V BP100-luciferase reporter, luminescence, 24 h; further: potency means the concentration at half of the fitted maximal effect; % of control where 0% means no effect; nearly all actives have a fitted effect of over 45% in size
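H1299 (p53-null), stable ts p53-A138V + BP100-Luc; 1000 cells/well, Opti-MEM/10% FBS; cpd 4 pt, 1:5; 24 h, 37 deg C, 5% CO2; detection reagent 10 min RT; luminescence.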
TCR act: T cell receptor activation; 330,000 tested, under 10 active; primary human leukocytes, anti-CD3, IL-2 HTRF, 48 h; Potency, µM (titrated, usually from 9.22 µM), for inactives: top-dose activation of IL-2 secretion, usual class: activators; further: % of control where 0% means no effect
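Human primary leukocytes + a-CD3 beads + cpd, 48 hr; IL-2 in supernatant by HTRF (ex 320nm / em 665nm). No co-stimulatory signal supplied.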
TSHR antag: human thyrotropin receptor antagonism | activity change, negative = inhibition, % at 11.5 µM | P16473 | TSHR-expressing cells, TSH-stimulated cAMP HTRF, 2 h; hits give low values | 330,000 tested, 0.2% active;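 active means activity change below a set negative limit, meaning inhibition stronger than a set level, cut at about -70% in these data; inconclusive means activity change between two set negative limits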; further: on the % scale 0 is the no-effect control and ±100 the full control effect
Target sequence (P16473 whole entry, looked up): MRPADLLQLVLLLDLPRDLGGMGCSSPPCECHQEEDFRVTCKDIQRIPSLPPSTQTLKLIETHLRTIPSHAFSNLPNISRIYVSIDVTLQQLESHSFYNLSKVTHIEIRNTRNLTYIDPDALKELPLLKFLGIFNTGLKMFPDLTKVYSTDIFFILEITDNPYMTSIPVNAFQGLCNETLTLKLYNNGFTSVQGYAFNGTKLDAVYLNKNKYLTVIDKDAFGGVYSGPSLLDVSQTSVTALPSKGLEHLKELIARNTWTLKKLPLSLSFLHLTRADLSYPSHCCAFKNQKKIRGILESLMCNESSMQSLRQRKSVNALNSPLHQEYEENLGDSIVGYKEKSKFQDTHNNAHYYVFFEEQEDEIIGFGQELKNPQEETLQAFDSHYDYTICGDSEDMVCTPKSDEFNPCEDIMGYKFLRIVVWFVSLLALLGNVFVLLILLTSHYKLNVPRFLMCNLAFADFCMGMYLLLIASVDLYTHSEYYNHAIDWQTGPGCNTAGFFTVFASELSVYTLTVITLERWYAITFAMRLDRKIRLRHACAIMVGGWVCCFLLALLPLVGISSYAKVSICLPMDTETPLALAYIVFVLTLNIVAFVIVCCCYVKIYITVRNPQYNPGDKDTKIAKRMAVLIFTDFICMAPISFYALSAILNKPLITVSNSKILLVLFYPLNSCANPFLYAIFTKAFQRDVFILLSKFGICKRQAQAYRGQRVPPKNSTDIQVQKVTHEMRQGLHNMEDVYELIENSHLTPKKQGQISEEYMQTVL
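Freshly harvested TSHR cells receive pin-tooled compound, then EC80 TSH at 4nM final. After 2 hours at 37 deg C, antibody in lysis buffer and cAMP-d2 are added; 30 minutes at ambient temperature precede the HTRF read.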
BRCA1 expr up: BRCA1 expression activation; 380,000 tested, 1.1% active; AID 624202; MCF7-BRCA1-FFLuc reporter, luminescence, 48 h; response scale: scaled: vehicle 0%, 10 µM genistein 100%; Potency, µM (highest dose often 46.1 µM), for inactives: at the top dose activation, hits mostly activators; further: potency means the concentration at half of the fitted maximal effect; nearly all actives have a fitted effect of over 80% in size
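48 h compound treatment of MCF7-BRCA1-FFLuc cells (phenol-red free MEM, 37 °C), then 15 min with luciferase substrate and luminescence imaging.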
GLS inhibitor: glutaminase GLS (human) inhibition; O94925; GLS enzymatic activity, qHTS titration; Potency, µM (top dose mostly 45.5 µM), inactives show at the top dose activity change, negative = inhibition, usual class: inhibitors; 410,000 tested, 0.21% active; further: potency means the concentration at half of the fitted maximal effect; on the % scale 0 is the no-effect control and ±100 the full control effect
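Glutamate formation by hKGA was monitored fluorometrically using coupled glutamate oxidase, HRP and Amplex Red. Substrate was added as 1 mM L-glutamine solution; incubation was 30 min at RT after an initial read.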
N370S GC mod: inhibitors or activators of N370S glucocerebrosidase for Gaucher disease; Potency, µM (titrated, usually from 59.4 µM), for the others: at the highest dose activity change, negative = inhibition, most hits filed as inhibitors; 330,000 tested, 0.092% active; P04062; N370S GC spleen homogenate, 4MU-glucoside fluorescence; AID 2101;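 further: potency means the concentration at half of the fitted maximal effect; 0% = full enzyme activity and -100% = no enzyme basal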
The depositor's hits bear a star; ? = inconclusive; · = no result given; [ ] = remark or other dose. Most compounds without a hit are left out; they make up all but 1.4% or so of the library. Unless noted, the call rests on the fitted dose curve; in most records, active means well fitted curve in the direction sought with a large enough effect; inconclusive means small, poorly fitted or top-dose-only effect, or another doubt; inactive means no such curve, though single readings can be large; an effect the other way counts as inactive or inconclusive.

SMILES	p53 reactivator	TCR act	TSHR antag	BRCA1 expr up	GLS inhibitor	N370S GC mod
CN(C(=O)CSc1nc2ccccc2n1CC(=O)N(C)c1ccc(F)cc1)c1ccccc1	·	·	·	0.0%	-6.6%	·
CC1(c2nnc(-c3cccc(Cl)c3)o2)CC(c2ccc(F)cc2)=NO1 (stereo not drawn)	·	-0.7%	·	11.2µM*	2.9%	·
COc1cc(CN2CCN(S(=O)(=O)c3ccc(NC(C)=O)cc3)CC2)cc(OC)c1O	10.9%	·	-2.3	11.1%	12.6µM*	-6.5%
Cc1cc(/C=C/c2c(C)cnc3ccccc23)ccc1N(C)C	·	·	·	-50.6%	·	·
COc1ccccc1NC(=O)c1ccccc1NS(=O)(=O)c1cccs1	-3.1%	0.0%	1.8	-15.3%	2.1%	-0.7%
Cc1nc2ccc(C(=O)OC(C)C(=O)c3c(C)[nH]c4ccccc34)cc2nc1C (stereo not drawn)	·	·	·	14.5%	·	·
COC(=O)CSc1nc2cc3c(cc2cc1C#N)OCO3	?	-2.3%	-10.7	?	9.3%	-5.3%
O=C(Nc1ccc(OC(F)(F)F)cc1)Nc1cccc([N+](=O)[O-])c1	35.5µM*	-0.1%[46.1 µM]	?	-57.7%	4.3%	5.3%
Cn1c(=O)c2c(-c3ccccc3Cl)n(-c3cc(Cl)ccc3O)cc2n(C)c1=O	·	·	·	·	-2.6%	·
Cn1c(NCc2ccc(Cl)cc2)nc2ccccc21	5.8%	-2.9%	10.4	4.47µM*	1.5%	0.2%
CN(CC(=O)Nc1ccccc1Cl)C(=O)COC(=O)c1ccc(Cl)nc1	3.2%	-5.1%	4.3	4.1%	-2.4%	1.4%
COc1ccc(Nc2nc3ccccc3n2C)cc1	·	·	-15.5	5.62µM*	-27.1%	-2.1%
CCSc1ccc(/C(N)=N/OC(=O)c2cccs2)cn1	?	-1.6%	-7.2	10µM*	3.5%	-3.7%
CCCC[n+]1c2ccccc2cc2ccccc21	-5.8%	1.4%	1.3	-55.1%	5.62µM*	?
O=C(CCc1ccccc1)Nc1ccc2ccccc2n1	?	-0.7%	3.6	7.08µM*	4.3%	5.5%
N/C(=N\OC(=O)/C=C/c1ccccc1)c1cccnc1	24.4%	1.9%	-1.1	10µM*	0.1%	2.7%
COc1cc(/C=N/NC(=O)c2ccoc2C)ccc1O	?	0.7%[46.1 µM]	-4.8	?	23.2%	-12.4%
N#C/C(C(=O)c1ccccc1)=C1/CCCCCN1	?	0.1%	5.3	3.98µM*	5.1%	5.8%
O=[N+]([O-])c1ccc(S(=O)(=O)c2ccccc2)nc1	-14.3%	-4.8%	-97.9*	-91.4%	3.5%	-4.2%
O=C(NCCc1ccccc1)c1ccc2c(=O)[nH]c3c(C(=O)NCC4CCCO4)sc(=S)n3c2c1 (stereo not drawn)	21.2%	9.7%	?	0.0%	3.8%	8.0%
Cc1ccc2c(CNCc3ccco3)cc(=O)oc2c1	?	0.4%[46.1 µM]	-8.9	7.94µM*	1.9%	0.5%
COc1ccc(OC)c(S(=O)(=O)N/N=C\c2ccc3c(c2)OCO3)c1	6.5%	-0.4%	10.3	12.6µM*	25.3%	-7.1%
O=C(/C=C/c1cccc2ccccc12)NCCC1=CCCCC1	?	5.3%	-22.5	11.2µM*	7.1%	8.1%
CCN(CC)c1ccc(NC(=O)c2cccc(C)c2OC)c(C)c1	?	-0.6%	-6.8	4.47µM*	26.1%	-8.3%
COc1ccc2c(c1)Sc1ccccc1N2	-1.2%	3.4%	1.4	-43.9%	17.8µM*	2.6%
SMILES	p53 reactivator	TCR act	TSHR antag	BRCA1 expr up	GLS inhibitor	N370S GC mod
CSCCNC(=O)c1ccc(C(C)(C)C)cc1	6.3%	-0.3%	-1.6	7.08µM*	-11.0%	12.9%
Cc1cc(C)n(CC(O)COc2ccccc2C)n1 (stereo not drawn)	8.0%	-0.4%	0.0	-3.6%	-3.6%	1.7%
Cc1ccc(NC(=O)Nc2ccc3c(c2)CCC3)cc1C	-3.8%	0.4%	13.7	33.4%	-14.1%	-6.9%
Cc1ccc(C(=O)CC(Nc2ccc(F)cc2)c2ccccc2)cc1 (stereo not drawn)	17.8µM*	2.1%[46.1 µM]	-8.8	42.6%	-1.3%	12.6%
CCc1ccc(N=c2c([N+](=O)[O-])nn(-c3ccc4c(c3)OCCO4)n2O)cc1	?	3.1%	-17.0	3.98µM*	6.0%	-6.0%
CN(C)C(=O)CSc1nnc(C23CC4CC(CC(C4)C2)C3)o1	?	·	-3.5	10µM*	-1.7%	-9.9%
Cc1ccc2c(c1)COc1c3ccc(C(=O)N4CCCCC4)cc3nn1-2	20.3%	-7.5%	-0.8	4.47µM*	-9.9%	1.9%
CC(C)C1Cc2c(sc3ncnc(NN)c23)CO1 (stereo not drawn)	-2.7%	14.0%	-7.9	-77.6%	11.2µM*	9.0%
Cn1cc(C(=O)NCc2ccc(Cl)cc2)c(=O)c2cc(S(=O)(=O)N3CCCCCC3)ccc21	·	·	·	·	-8.0%	·
C/C(=N/Nc1nc(-c2ccccc2)cc(-c2ccccc2)n1)c1ccc(N)cc1	31.6µM*	3.2%[46.1 µM]	-5.1	·	·	4.2%
Cc1cc([N+](=O)[O-])ccc1NC(=O)c1csc(C)c1C	?	10.0%	-10.2	5.01µM*	-9.1%	-14.2%
COc1cccc(-c2nn(Cc3ccccc3)cc2CO)c1	22.6%	11.0%	15.3	12.6µM*	-4.7%	-0.5%
COc1ccccc1/C=C/C=N/NC(=O)c1cnccn1	4.2%	-2.6%	13.6	-4.8%	1.8%	-14.7%
O=C(C[n+]1cccc(Br)c1)c1cccc([N+](=O)[O-])c1	·	·	·	2.0%	·	·
Cc1nn(-c2ccc(N3CCOCC3)nn2)c(C)c1CCC(=O)NCc1ccccc1F	7.0%	-3.8%	-105.0*	2.7%	-2.5%	-11.1%
Nc1nc[nH]c(=O)c1N	·	·	·	2.6%	·	·
COC(=O)c1sccc1NC(=O)Nc1cccc(OC)c1	-1.6%	-1.3%	5.8	6.2%	-4.0%	2.0%
N#Cc1c([N+](=O)[O-])cc([N+](=O)[O-])cc1S(=O)(=O)Cc1ccccc1	-28.5%	-0.3%	-80.9*	-96.0%	-2.4%	·
Cc1ccc(CCNC(=O)CN2C(=O)COc3ccc(S(=O)(=O)N4CCC(C)CC4)cc32)cc1	-2.4%	-2.8%	-136.4*	-2.2%	-0.5%	?
O=C(O)c1cc(O)c2c(c1)[C@H]([C@H]1c3cc(C(=O)O)cc(O)c3C(=O)c3c(O[C@@H]4OC(CO)C(O)C(O)C4O)cccc31)c1cccc(O[C@@H]3OC(CO)C(O)C(O)C3O)c1C2=O (stereo partly drawn)	·	·	·	·	-88.4%	-22.9%
CCSc1nnc(NC(=O)C2CCN(C(=O)c3ccco3)CC2)s1	·	·	·	-2.4%	·	·
COC(=O)CN1C(=O)CSc2ccc(S(=O)(=O)Nc3ccc(C)c(Cl)c3)cc21	·	·	·	·	-5.7%	·

High-throughput results (PubChem)
